Rab9 promoter act: qHTS Assay for Rab9 Promoter Activators; Potency, µM (top dose mostly 9.22 µM), hits mostly activators; hit rate 2.8% among 320,000; Huh7 Rab9 promoter-luciferase reporter, luminescence, 24 h; further: nearly all actives have a fitted effect of over 60% in size
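Cells were plated at 1500 per well in reduced-serum medium with 10% FBS and left 2 h. Compound in DMSO was then added for 24 h at 37 °C. Reporter signal was read by luminescence after 10 min with luciferase detection reagent.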
NPC1 promoter act: qHTS Assay for NPC1 Promoter Activators; Huh7 NPC1 promoter luciferase reporter, 24 h; Potency, µM (doses to about 9.22 µM), actives largely listed as activators; hit rate 2.4% among 320,000; AID 485313, 2010; further: nearly all actives have a fitted effect of over 60% in size
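Cells: Huh7 expressing luciferase under the NPC1 promoter, 1500/well. Seeded 2 h, compound added, incubated 24 h at 37 °C. Luciferase reagent, 10 min ambient, then luminescence.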
SMN2 splice enh: qHTS Assay for Enhancers of SMN2 Splice Variant Expression; HEK293 SMN2-luciferase splicing reporter, luminescence, 30-36 h; Potency, µM (top dose mostly 46.1 µM), actives largely listed as activators; hit rate 2.8% among 210,000; AID 1458, 2008; further: nearly all actives have a fitted effect of over 55% in size
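HEK293 cells carry an SMN2 […]–luciferase reporter in which exon 7 inclusion puts luciferase in frame. Cells were plated 10-12 h before compound addition, then incubated 30-36 h at 37C. ONE-Glo luminescence was read; sodium butyrate at 4.5 mM final served as control.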
ELG1 genotoxic: qHTS screen for small molecules that induce genotoxicity in human embryonic kidney (HEK293T) cells expressing luciferase-tagged ELG1. HEK293T ELG1-luciferase reporter, luminescence, 16 h. Potency, µM (series often up to 46 µM), usual class: activators. hit rate 1.3% among 330,000; further: nearly all actives have a fitted effect of over 60% in size
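Genotoxic stress is detected as increased luminescence from luciferase-tagged ELG1 in HEK293T cells, measured with ONE-Glo after a 16 hr treatment at 37 °C.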
FLuc counter: qHTS profiling assay for firefly luciferase inhibitor/activator using purifed enzyme and Km concentrations of substrates (counterscreen for miR-21 project); Luciferin 4-monooxygenase (Photinus pyralis), P08659; Potency, µM (doses to about 57.5 µM), actives largely listed as inhibitors; purified FLuc, Km substrates, luminescence inhibition; hit rate 6.9% among 360,000; AID 588342, 2011; further: nearly all actives have a fitted effect of over 55% in size
Target sequence (P08659 whole entry, looked up): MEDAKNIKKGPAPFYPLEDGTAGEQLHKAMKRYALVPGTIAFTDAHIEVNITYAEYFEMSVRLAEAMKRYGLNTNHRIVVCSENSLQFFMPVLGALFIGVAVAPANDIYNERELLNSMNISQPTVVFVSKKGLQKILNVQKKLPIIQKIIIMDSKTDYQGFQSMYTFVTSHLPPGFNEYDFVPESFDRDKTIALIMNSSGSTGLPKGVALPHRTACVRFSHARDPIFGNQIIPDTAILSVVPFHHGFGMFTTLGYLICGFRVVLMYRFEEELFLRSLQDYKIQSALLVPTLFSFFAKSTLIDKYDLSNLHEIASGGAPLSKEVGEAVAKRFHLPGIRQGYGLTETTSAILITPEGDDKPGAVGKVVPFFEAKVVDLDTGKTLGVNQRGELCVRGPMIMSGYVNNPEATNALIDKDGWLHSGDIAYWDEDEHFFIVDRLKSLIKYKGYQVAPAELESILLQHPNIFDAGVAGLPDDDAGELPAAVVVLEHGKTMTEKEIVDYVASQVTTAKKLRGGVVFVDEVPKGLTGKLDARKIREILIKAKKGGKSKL
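Purified P. pyralis luciferase, 10 nM final, with Km-level 10 uM D-luciferin and 10 uM ATP in 50 mM Tris acetate pH 7.5, 10 mM Mg acetate, 0.01% Tween-20, 0.05% BSA; 6-point qHTS titration about 60 µM downward; luminescence read.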
A number is an active result; – = inactive; ? = inconclusive; · = not tested or not shown; [ ] = remark or other dose. Sampled rows, rich in hits. Any-hit rate of the full collection: about 7.5%. The call rests on the fitted dose curve; in most records, active means well fitted curve in the direction sought with a large enough effect; inconclusive means small, poorly fitted or top-dose-only effect, or another doubt; inactive means no such curve, though single readings can be large; an effect the other way counts as inactive or inconclusive.

SMILES	Rab9 promoter act	NPC1 promoter act	SMN2 splice enh	ELG1 genotoxic	FLuc counter
CCOc1ccc2nc(SCC(=O)c3ccccc3)sc2c1	–	–	–	18.4µM	15.1µM
C/C(=N\NC(=O)c1cnccn1)c1ccc([N+](=O)[O-])cc1	–	–	·	–	–
Cc1ccc(-c2nc(SCC(=O)N(C)c3c(N)n(Cc4ccccc4)c(=O)[nH]c3=O)n[nH]2)cc1	–	–	·	–	–
Cc1ccc(C(=O)Nc2sc3c(c2C#N)CCCCC3)cc1C	3.16µM	2.24µM	?	?	?
CC1=CC2=NC(=O)/C(=C\c3cc(C)n(-c4ccc(F)cc4)c3C)C(=N)N2O1	–	–	–	–	–
Cc1oc(-c2ccccc2F)nc1CSCC(=O)NC1CCC(C)CC1 (centres undefined)	–	–	·	–	–
O=C(NCc1ccccn1)Nc1cc(Cl)ccc1Cl	3.2µM	–	·	–	1.2µM
N/C(=N\OC(=O)COc1cc(Cl)c(Cl)cc1Cl)c1ccccn1	1.12µM	0.794µM	11.2µM	?	2.39µM
COc1cc(CNc2nc3ccccc3s2)cc(OC)c1OC	–	–	·	–	–
C=CCC(=O)N1CCCC(CNC(=O)c2ccc(-c3ccccc3)cc2)C1 (centres undefined)	–	–	·	–	24µM
Cc1ccc(C(=O)OCC(=O)c2cc(C)n(CC3CCCO3)c2C)cc1 (centres undefined)	2.24µM	2.24µM	–	?	4.26µM
COc1ccc(/C=C/C(=O)Nc2ccccc2)cc1OC	3.16µM	?	12.6µM	?	13.5µM
COc1ccc(C2C=C(c3ccc(Cl)cc3)Nc3nc(-c4ccc(Cl)cc4)nn32)cc1 (centres undefined)	·	·	–	·	–
CCOc1ccccc1Nc1ncnc2c1cnn2-c1ccc(C)cc1	·	·	·	·	15µM
Cc1cccnc1Nc1nc(-c2ccc(O)c(O)c2)cs1	?	–	–	5.17µM	16.9µM
COc1ccccc1NC(=O)c1cn(-c2ccccc2)nc1-c1ccccc1	·	·	·	·	–
CCC(=O)Nc1ccc(NC(=O)c2ccc3ccccc3c2)cc1	–	–	·	–	–
Fc1ccc(Cc2cn3cc(-c4ccc(F)cc4)nc3s2)cc1	·	·	3.2µM	·	0.3µM
COc1ccc(C(=O)/C=C/N2CCCCC2)cc1OC	–	?	–	–	24µM
CCCCN1C=CC(=C2N=c3cccc([N+](=O)[O-])c3=N2)C=C1	?	?	11µM	?	21µM
CC(=O)N1CCOc2cc(S(=O)(=O)N(C)Cc3ccccc3)c(Cl)cc21	·	·	·	·	–
CC(C)(C)Nc1ncnc2c1cnn2-c1ccccc1	0.4µM	0.35µM	2µM	1µM	1.5µM
Cc1ccc2nc(C3CCN(C(=O)NCc4ccccc4)CC3)[nH]c2c1	–	–	–	–	17µM
CCC(CC)C(=O)Nc1cccc(-c2nc3ncccn3c2C)c1	·	·	·	·	–
Cc1cc(C(=O)COC(=O)c2ccc(O)cc2)c(C)n1Cc1ccco1	2.5µM	3.5µM	22µM	?	3.4µM
SMILES	Rab9 promoter act	NPC1 promoter act	SMN2 splice enh	ELG1 genotoxic	FLuc counter
O=C(CNc1cccc2ccccc12)N/N=C/c1ccc(C(=O)O)cc1	–	–	–	–	–
CC1(C)CC(=O)C=C(NNC(=O)c2ccccc2O)C1	3.16µM	?	17.8µM	–	0.849µM
COc1ccc2nc(NC(=O)CCc3cc(OC)c(OC)c(OC)c3)sc2c1	–	–	–	–	–
COc1ccccc1C(CNC(=O)C1COc2ccccc2O1)N1CCCC1 (centres undefined)	–	–	·	–	–
Cc1c(C(=O)c2ccccc2)oc2ccc3ccccc3c12	3.2µM	?	·	?	4.8µM
CC1CC1C(=O)Nc1nc2ccc(S(C)(=O)=O)cc2s1 (centres undefined)	–	–	·	–	–
Cc1ccc(O)c(-n2nc3ccccc3n2)c1	3.16µM	3.16µM	·	?	2.69µM
CCOc1ccc(Br)cc1C(=O)N/N=C/c1c[nH]c2ccccc12	–	–	·	–	–
CC(=O)c1c(C)oc2c1cc(O)c1ccccc12	–	–	·	–	–
O=C1NC(=Nc2ccccc2)S/C1=C\C=C\c1ccco1	–	–	14.1µM	?	19µM
COCC1CCCN(C(=O)c2ccc3nc(Cc4cccc(Cl)c4)oc3c2)C1 (centres undefined)	2.2µM	3.2µM	·	?	13µM
CCOC(=O)c1n[nH]c(=O)c2ccccc12	–	–	·	–	–
CC(=O)Nc1cccc(NC(=O)Nc2ccc(C(C)=O)cc2)c1	–	–	–	?	11µM
COC(=O)CCC(=O)c1oc2ccccc2c1N	–	–	–	?	21µM
CC(C)NC(=S)Nc1ccc(S(=O)(=O)Nc2ncccn2)cc1	–	–	–	–	–
O=C1NC(=Nc2cccnc2)S/C1=C\c1cccc(F)c1	–	–	·	–	30.1µM
Cc1cc(C(=O)COC(=O)Cc2n[nH]c(=O)c3ccccc23)c(C)n1CC(F)(F)F	–	–	·	–	–
Cc1ccc(SC[C@H](C)CN2CC[C@H](C(C)(C)C)CCC2=O)cc1	–	–	·	–	–
COc1cccc(/C=N/NC(=O)NC2CCCCC2)c1O	?	?	·	?	17µM
CCSc1nnc(NC(=O)CSc2nc3c(cc2C#N)CCCC3)s1	3.2µM	1.8µM	7.9µM	–	12µM
CN(C(=O)c1ccno1)c1nnc(-c2ccccn2)s1	–	–	–	–	15µM
COCCn1c(SCC(=O)Nc2ccccc2)nc2c(oc3ccccc32)c1=O	–	–	–	23µM	–
O=[N+]([O-])c1ccccc1S(=O)(=O)Nc1ccc(-c2ccc(N3CCOCC3)nn2)cc1	–	–	·	–	?
COC(=O)Cc1nc(NC(=O)c2cccs2)sc1C	?	?	·	–	16.9µM
COc1ccc(NC(=O)[C@@H](NS(=O)(=O)c2cccc(Cl)c2)C(C)C)cc1S(=O)(=O)N1CCOCC1	·	·	·	–	·
SMILES	Rab9 promoter act	NPC1 promoter act	SMN2 splice enh	ELG1 genotoxic	FLuc counter
O=C(NCCSCc1cccc(Cl)c1)C1CCN(S(=O)(=O)Cc2ccccc2)CC1	·	·	·	·	–
O=C(Nc1ccc(-c2nc3ccccc3s2)c(O)c1)c1ccc(Br)cc1	·	·	–	·	–
Cc1ccc(NC(=O)C2CCCN(c3ncccn3)C2)cc1F (centres undefined)	?	3.55µM	17.8µM	9.2µM	10.7µM
Cc1cc(NCCCn2ccnc2)n2nc(C)c(-c3ccccc3)c2n1	?	–	–	–	9.53µM
CCOC(=O)c1cnc2cc(-c3ccc(Cl)cc3)nn2c1N	1.3µM	1.1µM	?	?	?
CCCCCCCCNC(=O)/C(C#N)=C/c1ccc2c(c1)OCCO2	–	–	–	–	–
Cc1ccc(C(=O)NCC(=O)NC23CC4CC(CC(C4)C2)C3)cc1	?	–	·	16µM	–
Cc1ccc(Nc2nc3ccccc3[nH]2)nc1	2.8µM	2.8µM	11µM	?	13µM
N#Cc1c(N2C(=O)Nc3ccccc3N2O)sc2c1CCCC2	–	–	–	–	13µM
O=C(Nc1ncccc1Cl)c1cc2ccccc2o1	1.6µM	2µM	·	7.3µM	5.4µM
CNc1nc(-c2ccccc2C(F)(F)F)nc2ccccc12	·	·	–	·	·

Screening data from PubChem.
